Data reported in PubChem BioAssay AID624331 (National Center for Advancing Translational Sciences (NCATS), 2012).
Results filed as inconclusive are left out. A call without a number means that no potency is given here. Activity calls are given as the source filed them. Calls follow the shape of the dose curve; as a rule, active = well fitted activation curve with a large enough effect; inconclusive = small, poorly fitted or top-dose-only effect; inactive = no such curve, though single readings can be large or run the other way.

Assay: qHTS assay for re-activators of p53 using a Luc reporter: Hit Validation with no p53 Expressed
Settings: p53-null cells, luciferase reporter counter-screen; series mostly up to 46.1 µM
Method in brief: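 Counter-screen of primary hits in a cell line not transfected with p53, in Opti-MEM with 10% FBS; compounds at several concentrations (10 mM stock, 1:5; top 46.1 µM in well), 24 h at 37 deg C, 5% CO2. Luminescence read after 10 min with Amplite reagent.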
Potency is read from the fitted curve at half-maximal effect.

Structure (SMILES) | Potency
Cc1ccc(-c2cc(-c3ccccc3Cl)[nH]n2)c(O)c1 | inactive
Cc1c(C(=O)N2CCc3ccccc32)oc2c1C(=O)CC(C)(C)C2 | inactive
CCN(CC)c1ccc(NC(=O)CN2CCN(CC(=O)Nc3ccccc3F)CC2)cc1 | inactive
CCOC(=O)c1ccc(N2Cc3ccccc3C2=NC(=O)c2cccs2)cc1 | inactive
CC(=O)c1c(C)[nH]c(C(=O)OCC(=O)c2ccc(C)s2)c1C | inactive
Brc1c(CSc2nc3ccccc3s2)nc2ncccn12 | inactive
Nc1c(C(=O)c2ccc(Br)cc2)oc2ccccc12 | inactive
CC(C)c1ccc2oc(-c3ccc(N)cc3)nc2c1 | inactive
Cc1cc(NC(c2cccnc2)c2ccc3cccnc3c2O)no1 (centres undefined) | inactive
Cc1cc(C(=O)N2CCN(c3ccccc3Cl)CC2)c(C)o1 | inactive
Cc1ccc(Nc2nc(N)nc(CSc3nccn3C)n2)cc1 | inactive
O=C(Nc1ccc2c(c1)OCO2)c1cc(Cl)ccn1 | inactive
COCCCNC(=O)Nc1ccc(Br)cc1Cl | inactive
CCN(CC)C(=O)CSC(=Nc1ccccc1F)NC#N | inactive
Cc1ccc(-c2nnc(N(C)C(=O)C3CCCO3)s2)cn1 (centres undefined) | inactive
C=CCNc1nc(-c2cc3ccccc3o2)cs1 | inactive
Cc1ccc(S(=O)(=O)CNC(=O)c2ccccc2)cc1 | inactive
O=C(Nc1nc(-c2ccco2)c(-c2ccco2)s1)c1ccc(F)cc1F | inactive
COc1ccc(C(=O)N=c2nc3ccccn3s2)cc1 | inactive
Cc1ccc(NC(=O)COc2ccc3c(c2)OCO3)c(Cl)c1 | inactive

Structure (SMILES) | Potency
N#C/C(=C\c1ccccc1[N+](=O)[O-])c1nc(C2CC2)cs1 | 11.6 µM (active)
CC1(C)CC(=O)CC(=O)/C1=N\Nc1c(Cl)cc(Cl)cc1Cl | inactive
Oc1ccccc1-c1cc(-c2ccc3c(c2)OCCO3)n[nH]1 | inactive
Cc1cc(N2CCCCC2)n2ncc(-c3ccc(Cl)cc3)c2n1 | inactive
O=C(Nc1ccc(Br)cn1)c1cccc(-c2cc3ccccc3oc2=O)c1 | inactive
COc1cc(NC(=O)C(C)C)ccc1NC(=O)c1ccco1 | inactive
CC1CC1C(=O)Nc1nc2ccc(S(C)(=O)=O)cc2s1 (centres undefined) | inactive
CCc1ccc(N=c2c([N+](=O)[O-])nn(-c3ccccc3)n2O)cc1 | inactive
CC(C)N1CCc2c(sc(NC(=S)NC(=O)c3ccccc3)c2C#N)C1 | inactive
CCOC(=O)c1sc(NC(=S)NC(=O)c2ccco2)nc1C | inactive
Nc1nc(-c2ccc([N+](=O)[O-])cc2)cs1 | inactive
O=C(/C=C/c1ccco1)NC(=S)Nc1cc(-c2nc3ccccc3s2)ccc1Cl | inactive
O=C(NC1CCCCC1)c1ccc(-c2ccccc2F)o1 | inactive
c1ccc2nc(-c3ccc(N4CCOCC4)cc3)ccc2c1 | inactive
Oc1ccc(N=Cc2c(O)ccc3ccccc23)cc1 | inactive
COCCSc1ccccc1C(=O)Nc1cc(C)ccn1 | inactive
Cc1cccc(Nc2cc(=O)[nH]c(=O)[nH]2)c1C | inactive
Cc1ccc(/C=N/NC(=O)c2cccs2)s1 | inactive
CCc1nnc(NC(=O)/C=C/c2ccco2)s1 | inactive
